Screening data deposited in PubChem by Broad Institute.
Tgondii IFNg: T. gondii growth inhibition under IFN-gamma | Toxoplasma gondii growth in IFN-gamma-treated host cells; stronger effect = lower value | activity change, negative = inhibition, % (no concentration beside the values) | 3.8% of 69,000 active | AID 1259416; in the data active means activity change below about -70%, passing the limit was not always enough;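 further: host cells are HeLa cells infected with Toxoplasma gondii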
An asterisk follows results filed as active; ! = a repeat was not active. The sample as a whole holds a higher share of hits than the screen did.

SMILES	Tgondii IFNg
CCCN1C(=O)CCc2cc(NC(=O)c3ccc(CC)cc3)ccc21	-59
Clc1ncnc2sc(-c3ccccc3)cc12	62
CCOc1cccc(CC(=O)N2CCc3c([nH]c4ccccc34)C2c2cccnc2)c1OCC (stereo unspecified)	11
Cc1csc(-c2sc3ccccc3c2O)n1	-28
CC(C)CN1C(=O)N(C)C2(CCN(CC(C)Cc3ccc4c(c3)OCO4)CC2)C1=O (stereo unspecified)	-2
CC(=O)Nc1ccc(C(=O)N(CCc2cccs2)C2(C(=O)NCc3ccccc3)CCN(C(C)=O)CC2)cc1	44
CC(=O)O[C@@]12CO[C@@H]1C[C@H](O)[C@@]1(C)C(=O)[C@H](O)C3=C(C)[C@@H](OC(=O)[C@H](O)[C@@H](NC(=O)OC(C)(C)C)c4ccccc4)C[C@@](O)([C@@H](OC(=O)c4ccccc4)C12)C3(C)C (stereo partly specified)	-83*
COc1ccccc1CN(CCCN1CCOCC1)C(=O)c1ccccc1-c1ccccc1	-5
Cc1ccc(Nc2nc(C(=O)Nc3ccccc3Cl)nc3ccccc23)cc1	-58
CNC(=O)c1ccc(-c2nc(CN3CCN(c4ccccc4)CC3)c(C)o2)cc1	23
Cc1ccc(CN2C[C@@H](C(=O)N3CCCO3)C[C@@H]3OCC[C@@H]32)s1	-25
CCN1C[C@H]2[C@H](OC)CCN(C(=O)c3ccc4ccccc4n3)[C@H]2C1	-30
CCN1c2cc(C)ccc2-n2cccc2C12CCN(S(=O)(=O)c1ccccc1)CC2	-79*
CC(=O)N1CC2(CCN(C(=O)CCCN)CC2)CC1C(=O)O (stereo unspecified)	-28
CC(=O)NCC(=O)N1CCC2(CC1)NC(=O)CC2c1ccccc1 (stereo unspecified)	2
CCCCc1nnc(NC(=O)C2CC(=O)N(CCc3c[nH]c4ccc(C)cc34)C2)s1 (stereo unspecified)	-28
COCCn1c(-c2ccc(OC)cc2)cnc1SCC(=O)Nc1ccc(C)c(Cl)c1	-90*
Cc1nc(-c2cccc(F)c2)sc1CCNC(=O)c1ccc2c(c1)OCO2	16
C=CCOCC1CN(S(=O)(=O)c2ccccc2)Cc2ccnn2C1 (stereo unspecified)	-1
CCN(CC)CCNC(=O)c1ccc(N)cc1	13
CNC(=O)c1cc(=O)n(CC(=O)Nc2cc(C)ccc2C)c2ccccc12	-11
Cc1cccc(N2CCN(C(=O)c3ccc(-c4csc(C5CC5)n4)cc3)CC2)c1C	13
Cc1cccc(-c2nnc(-c3nc(NCCc4ccco4)c4ccccc4n3)o2)c1	-100*
Fc1cccc(CSc2nc(Nc3ccc4c(c3)OCO4)c3ccccc3n2)c1	-48
CN(CCn1cccn1)c1nc(-c2cccnc2)nc2c1cnn2C	-40
SMILES	Tgondii IFNg
CC1(C)C2CCC1C(CS(=O)(=O)Oc1cccc(-n3cnnn3)c1)C2=O (stereo unspecified)	-1
C[C@]12CCC3c4ccc(O)cc4CCC3C1C[C@@H](O)[C@@H]2O (stereo partly specified)	-4
COc1ccc(C2NC(C(=O)O)Cc3c2[nH]c2ccccc32)cc1CN1CCN(c2ccc(F)cc2)CC1 (stereo unspecified)	2
CC(C)N(Cc1ccc(C(=O)O)o1)C(C)C	-9
CCN1C(=O)CCc2cc(NC(=O)/C=C/c3ccccc3)ccc21	-83*
CCN(Cc1ccc(OC)cc1)C(=O)c1cn2c(n1)CNCC2	4
COc1ccc(-c2nnc(-c3nc(NCc4ccc(C)cc4)c4ccccc4n3)o2)cc1	-4
Oc1ccc(O)c(Cc2nc3ccccc3s2)c1	-93*
Cc1cccc(NC(=O)CSc2nnc(Cn3nnc4ccccc43)o2)c1	6
CCN1CCC2(CN(C(C)=O)CC23CCN(S(=O)(=O)CC(C)C)CC3)C1=O (stereo unspecified)	-4
CC(C)CN1C(=O)CCc2cc(NC(=O)C3CCCCC3)ccc21	-37
Cc1ccccc1-c1ncc(-c2nccn2CCc2n[nH]c(=O)[nH]2)s1	-25
Cc1ccc(Oc2ncccc2C(N)=O)cc1	-28
CC(C(=O)N1CCC(c2noc(-c3cccnc3)n2)CC1)c1ccccc1 (stereo unspecified)	-5
COc1ccc(OC)c(-c2cc(C(=O)NC(C)c3ccc4c(c3)CCC4)[nH]n2)c1 (stereo unspecified)	75
CCc1ccccc1Nc1noc2c1CN(C(=O)c1ccn(C)n1)CC2	20
COc1cccc(-c2nccc(C3CCCN3C(=O)c3ccc4ncccc4c3)n2)c1 (stereo unspecified)	28
CCN(CC)S(=O)(=O)c1ccc2c(c1)N(Cc1nc(-c3ccccc3C)oc1C)C(=O)CS2	-78*
COc1ccc(-c2nc(C)c(CCNC(=O)C(=O)Nc3ccccc3)s2)cc1OC	14
CN1C(=O)CCC2C1CCN2C(=O)c1ccc2[nH]ccc2c1 (stereo unspecified)	-97*
Cc1oc(-c2ccc(NC(=O)Cc3ccc(Cl)cc3)cc2)nc1Cn1cccn1	-36
COc1ccc(-c2nc(NC(C)C)c3ccccc3n2)cc1	-56
Cc1ccc(-n2c(SCc3nc(-c4ccccc4)oc3C)nc3c(=O)[nH]cnc32)cc1	177
FC(F)(F)c1ccc(-c2nnc(COc3ccccc3Cl)o2)cc1	21
CCOC1CCC2(CCN(C(=O)c3ccc[nH]3)CC2)c2ccccc21 (stereo unspecified)	-67
SMILES	Tgondii IFNg
Cc1nc(CN2C[C@@H]3CN(CC4CC4)C[C@H]3C2=O)cs1	3
CCOc1ccc(CC(=O)NCCc2sc(-c3ccc(F)cc3)nc2C)cc1	-93*
COc1cccc(CC2(CO)CCN(c3nnnn3-c3ccccc3)CC2)c1	-13
CCCCN(CC)c1nc(C(=O)OCC)nc2ccccc12	-87*
CCOc1ccc(NC(=O)N2CCC3(CC2)Nc2cc(OC)ccc2-n2cccc23)cc1	214
CNC(=O)[C@]12CCO[C@H]1CCN(CCOc1ccc(Cl)cc1)C2	-1
CCc1noc(CN(CC)C(=O)[C@H]2Cc3ccccc3CN2)n1	52
Cc1cc(=O)[nH]c(CNC(=O)C2(N(C)Cc3ccccc3)Cc3ccccc3C2)n1	11
O=C(NCCc1csc(-c2ccc(F)cc2)n1)c1ccccc1F	-70
COc1cc(/C=C/C2=NNC(=O)CC2)cc(OC)c1OC	-97*
O=C1OC(=O)C2C3CCC(O3)C12 (stereo unspecified)	-75*
CC(C)CC1CCN(c2ncnc3c2CCNC3)C1 (stereo unspecified)	65
CCCCC(CC)CN=C(N)NC(N)=NCCCCCCN=C(N)NC(N)=NCC(CC)CCCC (stereo unspecified)	-79*
NC(=O)N1Cc2nccn2CC(COCc2cccnc2)C1 (stereo unspecified)	144
CCC(CC)CN1C[C@H]2OCCN(Cc3csc(C)n3)[C@H]2C1	3
CN(C)C(=O)N1CCc2ccc(=O)n(CC3CCOCC3)c2CC1	-51
O=c1oc2cc(O)ccc2cc1-c1csc(-c2ccc([N+](=O)[O-])cc2)n1	9
O=C(NCc1sccc1COc1ccc(Cl)cc1)Nc1cccc(C(F)(F)F)c1	-55
COc1ccccc1C(=O)NCCc1csc(-c2cccc(F)c2)n1	-78*
COC(CNC(=O)c1c(C)cc(C)n(C)c1=O)c1cccs1 (stereo unspecified)	5
Cc1nnsc1C(=O)Nc1cccc(N)c1	2
COCC(=O)Nc1ccc(-c2nc(Cn3nc(C)c(C)c3C)c(C)o2)cc1	60
CC(C)Cc1cc(C(=O)N2CCn3cncc3C2)nc(=O)[nH]1	99
CC(C)Cn1cncc1CN1CC(C(=O)O)CC1=O (stereo unspecified)	7
